# Shown are actives, neighbours in structure and some others; about 0.68% of the full set was active somewhere.
# Mtb hypoxia inh: PubChem AID 1159583. 0.1% of 300,000 active. M. tuberculosis hypoxia-regulated fluorescent reporter, fluorescence. fluorescence inhibition, % (test concentration not listed); in the data active = fluorescence inhibition mostly above about 23%, no sharp cut-off; inactive = mostly below about 17%
# RN4220 kill: growth inhibition of S. aureus RN4220, primary screen, OD600; 16 h; AID 1259311, 2017; 0.33% of 330,000 active; inhibition, % (test concentration not listed); in the data active = inhibition above about 85%;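 also: plate controls were untreated cells for no effect and reference antibiotic for full effect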
# ugtP null kill: growth inhibition of ugtP-null S. aureus, primary screen, RN4220 ugtP deletion, OD600 | 16 h | growth inhibition, % (test concentration not listed) | 0.54% of 330,000 active | AID 1259309, 2017; in the data active = growth inhibition above about 68%;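 also: plate controls were untreated wells for no effect and antibiotic for full effect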
# Active calls of the source: *; . = not tested or not shown; + = active, no number; ! = not active in a repeat.
SMILES,Mtb hypoxia inh,RN4220 kill,ugtP null kill
Cc1cc(C=NNC(=O)c2cccs2)c(C)n1-c1ccccc1,-5,1,-9
COc1n[nH]c(C(=O)Nc2cc(Cl)ccc2Cl)c1[N+](=O)[O-],7,90*,88*
Clc1ccc(/C=C/c2nc3ccccc3[nH]2)cc1,7,25,-17
CN1CCC(=O)N(C(CO)Cc2ccccc2)CC1 (stereo not given),1,2,-12
Cc1cccc(CSc2ncnc3c2cnn3Cc2ccccc2)c1,5,-8,98*
O=C(c1ccc(COc2c(F)c(F)cc(F)c2F)o1)N1CCN(c2ccc(Cl)cc2)CC1,7,2,-33
Cc1ccc(C)c(NC(=O)c2ccccc2O)c1,.,-2,-9
CCN(C(=O)COC(=O)c1nc(Cl)ccc1Cl)c1c(N)n(Cc2ccccc2)c(=O)[nH]c1=O,30*,3,-1
NC(=NOC(=O)c1ccccc1Cl)c1cccnc1,4,5,2
O=C(O)c1ccc2c(=O)n(-c3ccccc3F)c(=S)[nH]c2c1,-12,8,4
COc1cccc(C(=O)NC(=S)Nc2ccccc2N2CCCC2)c1,13,-3,91*
Cc1c(CCOC(=O)CC23CC4CC(CC(C4)C2)C3)sc[n+]1Cc1ccccc1,8,87,100*
Cc1cc(N2C(=O)C(O)=C(C(=O)c3ccco3)C2c2cccc(Cl)c2)no1 (stereo not given),-8,96*,92*
CC(=O)N1CCN(c2ccc(NC(=O)c3ccc([N+](=O)[O-])o3)cc2Cl)CC1,.,99*,100*
O=C(/C=C/c1ccco1)NC(=S)Nc1ccccc1N1CCOCC1,5,3,98*
CCc1cc2c(nc1CC)CCN(CCC(C)=NOC(C)c1cc(-c3c(C)cc(C)cc3C)no1)C2 (stereo not given),11,1,-4
CC1CCCCN1S(=O)(=O)c1ccc(C(=O)Nc2nnc(-c3ccncc3)o2)cc1 (stereo not given),2,28,8
C#Cc1ccc(C2C=C(C(=O)N3CCN(Cc4ccc5c(c4)OCO5)CC3)OC(OCC)C2CCCO)cc1 (stereo not given),1,0,2
CNc1nc(-c2ccccn2)nnc1-c1ccccc1,.,0,4
Cc1ccc(C(O)=C2C(=O)C(=O)N(c3cc(C)on3)C2c2cccc(Br)c2)cc1 (stereo not given),-15,16,18
O=C1C=C(c2cc(F)ccc2F)CC(c2ccc(F)cc2)C1 (stereo not given),2,1,4
CC(NC(=O)c1[nH]cnc1C(=O)Nc1cccc(Cl)c1)c1ccccc1 (stereo not given),11,-10,-37
CCOC(=O)C1C2COc3ccc(Cl)cc3C2N2C(=O)CN(Cc3ccco3)C(=O)[C@@]12C (stereo not given in full),7,4,0
Cc1ccc(C(=O)OCC(=O)N2CCC(C)CC2)cc1S(=O)(=O)N1CCCCC1,4,3,1
CCC(=O)N1CCN(c2ccc(Cl)cc2NC(=O)c2ccc([N+](=O)[O-])o2)CC1,3,10,20
SMILES,Mtb hypoxia inh,RN4220 kill,ugtP null kill
C#Cc1ccc(C2C=C(C(=O)NCc3ccccc3)OC(OCC)C2CCCO)cc1 (stereo not given),9,-3,-3
CCCCCC1CC(C(C)=NNC(N)=O)OC1=O (stereo not given),9,-7,-7
Cc1cccc(N=NC(=CO)C(=O)c2ccc(Br)cc2)c1,2,67,94
COc1ccccc1-c1oc2ccccc2c1-c1ccc2cc[nH]c2c1,4,-18,62
COc1ccc(NC(=S)NC(=NCS(=O)(=O)c2ccccc2)c2ccccc2)cc1,4,7,8
COC(=O)C1=C(C(=O)OC)C2N(Cc3ccccc3)c3ccccc3[C@@]23CC(C(=O)OC)N(C(=O)NC(C)(C)C)C3=N1 (stereo not given in full),6,3,-1
Cc1cccc(C)c1NC(=O)CNC(=O)Cc1ccccc1[N+](=O)[O-],-3,10,4
CN(C(=NS(=O)(=O)c1cccs1)c1ccccc1)c1ccc(O)cc1,3,13,9
O=[N+]([O-])c1c(Nc2ccc(O)cc2)cc(Cl)c2nonc12,.,100*,99*
Oc1ccc2oc3c(c2c1C=Nn1cnnc1)CCCC3,19,2,-2
Cc1nnc(SCC2=C(C(=O)O)N3C(=O)C(NC(=O)c4cc(F)c(F)cc4Cl)C3SC2)s1 (stereo not given),11,100*,100*
O=C(c1cc2nc(-c3ccc(F)cc3)cc(C(F)(F)F)n2n1)N1CCCCC1c1cccnc1 (stereo not given),-8,86,+
Cc1cc2ncn(N=Cc3ccc(-c4ccccc4)o3)c2cc1C,0,-4,-14
O=C(Nc1cccc(NC(=O)c2ccccc2)n1)c1ccccc1,7,96*,31
Oc1ccc(Cl)cc1C=Nc1ccc(Br)cc1,6,11,7
O=C(NNc1ccc(O)cc1)c1ccc(Br)cc1,4,22,91*
COc1cc(NS(C)(=O)=O)ccc1Nc1c2ccccc2nc2ccccc12,0,-8,100*
CNCC1Oc2c(NS(C)(=O)=O)cccc2C(=O)N(C(C)CO)CC1C (stereo not given),-5,-2,-2
COc1ccc(-c2nnc(NC(=O)c3ccc([N+](=O)[O-])o3)o2)c(OC)c1,.,2,96*
O=S(=O)(NN=C/C=C/c1ccccc1)c1ccc(Br)cc1,.,4,4
CC(=NNC(=O)c1cccc(NN=C(C)c2cc(O)ccc2O)c1)c1cc(O)ccc1O,3,16,-8
CC(=O)Nc1ccc2nc(NC(=O)c3ccc([N+](=O)[O-])o3)sc2c1,14,18,98*
COc1cc(Cl)c(C)cc1NC(=O)CSc1ccc(C)cc1,-2,5,10
O=C(NN=Cc1cc(Br)ccc1OC(=O)c1ccc(Br)cc1)c1ccncc1,-4,8,-4
CC(=O)Nc1ccc2nc(NC(=O)c3ccco3)sc2c1,-10,5,0
CC1CN(C(C)CO)C(=O)c2cccc(NS(=O)(=O)c3ccc(F)cc3)c2OC1CN(C)CC1CCCCC1 (stereo not given),-11,-1,-10
CCOc1ccc(/C=C/C(=O)c2c(O)c3ccccc3oc2=O)cc1,-1,-5,92*
O=C(NN=Cc1ccc(OCc2ccccc2)cc1)c1ccncc1,36*,6,4
CCCCCCn1cc(C(=O)O)c(=O)c2cc(F)c(N3CCN(C(=O)OCC)CC3)cc21,15,2,6
CC(C)Cn1[nH]c2c3c(ccc2c1=O)C(=O)c1ccccc1C3=O,-3,89*,85*

# Source: PubChem BioAssay
